# Measured values from PubChem BioAssay.
# Activity calls are given as the source filed them. Unless noted, no rule for the calls is given here.
# Experiments:
# [1] = tested on: XIP peptide (Xip251-270) binding; assay: XIP fragment 251-270 binding compounds – biochemical, small-molecule microarray, fluorescence 635/667 nm, 0.1 µg/mL protein, primary screen (AID 1182); details: fluorescent protein binding, 635 nm, higher = more signal, called active from +8 up or from −8 down
# [2] = tested on: XIP peptide (Xip251-270); assay: compounds binding XIP fragment 251-270 – biochemical, small-molecule microarray, fluorescence 635/667 nm, 0.5 µg/mL protein, primary screen (AID 1183); details: fluorescence 635 nm, higher = more signal
# [3] = blood-stage malaria parasite viability loss – strain 3D7, DAPI fluorescence, 100 nL, primary screen (AID 1184);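 also: parasites grown inside human red blood cells in medium with human serum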; details: P. falciparum 3D7 growth, 3 d, higher = more signal
# [4] = biological target: Homeobox protein Hox-A13 (Mus musculus) (UniProt Q62424); assay: disruptors of Hoxa13 oligonucleotide interaction – biochemical, fluorescence polarization, labeled oligonucleotide, primary screen (AID 1185); details: Hoxa13:DNA binding, 15 min, higher = more signal, called active from +8 up or from −8 down
# Homeobox protein Hox-A13 (Mus musculus), sequence (Q62424 whole entry, looked up): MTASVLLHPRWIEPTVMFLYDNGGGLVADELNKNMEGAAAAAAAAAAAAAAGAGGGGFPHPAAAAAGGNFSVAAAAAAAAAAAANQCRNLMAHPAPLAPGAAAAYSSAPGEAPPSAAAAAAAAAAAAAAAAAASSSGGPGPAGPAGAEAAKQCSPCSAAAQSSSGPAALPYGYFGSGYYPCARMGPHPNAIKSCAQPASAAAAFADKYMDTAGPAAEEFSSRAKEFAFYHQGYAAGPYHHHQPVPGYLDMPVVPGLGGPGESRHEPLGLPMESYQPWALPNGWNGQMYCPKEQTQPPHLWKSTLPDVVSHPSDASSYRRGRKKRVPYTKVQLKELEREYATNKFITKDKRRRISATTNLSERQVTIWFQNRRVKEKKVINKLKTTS
# [5] = blockers of DNA damage checkpoint Chk1 activation – imaging, HeLa, hydroxyurea, phospho-Chk1 antibody, percent positive cells, primary screen (AID 1186); details: hydroxyurea-induced phospho-Chk1 immunofluorescence imaging, higher = more signal
# [6] = blockers of DNA damage checkpoint Chk1 activation – imaging, HeLa, hydroxyurea, phospho-Chk1 nuclear intensity, primary screen (AID 1187); details: hydroxyurea-induced phospho-Chk1 immunofluorescence imaging, higher = more signal
SMILES,composite z-score [1],composite z-score [2],z-score [3],z-score [4],z-score [5],z-score [6]
COC(=O)C(CC#Cc1ccc2c(c1)[C@]1(C(=O)N2)[C@H](c2ccccc2OCCO)N2[C@H](c3ccccc3)[C@H](c3ccccc3)OC(=O)[C@H]2[C@@H]1C(=O)Nc1nc2ccccc2s1)C(=O)OC,1.32 (inactive),0.727,-2,0.787 (inactive),-0.0918 (inactive),-0.269 (inactive)
CC(C)N1C(=O)c2ccccc2[C@](C)(C(=O)O)[C@@H]1c1ccc(CO)cc1,0.202 (inactive),0.0967,0.859,-1.63 (inactive),0.113 (inactive),0.318 (inactive)
O=C1O[C@H](c2ccccc2)[C@H](c2ccccc2)N2[C@H]1[C@@H](C(=O)N1CCN(c3ncccn3)CC1)[C@]1(C(=O)Nc3ccc(C#CCCO)cc31)[C@H]2c1ccccc1OCCO,0.439 (inactive),0.808,-2.19,-1.29 (inactive),-0.329 (inactive),-0.529 (inactive)
NC(=O)NCC#Cc1ccc2c(c1)[C@]1(C(=O)N2)[C@H](c2ccc(O)cc2)N2[C@H](c3ccccc3)[C@H](c3ccccc3)OC(=O)[C@H]2[C@@H]1C(=O)NC[C@H](O)c1ccccc1,-0.0884 (inactive),-0.294,-0.547,-0.93 (inactive),-0.186 (inactive),-0.151 (inactive)
COc1ccc([Si](C)(C)[C@H]2[C@H](CCO)O[C@@]3(C(=O)N(Cc4cccc(N5CCOC5=O)c4)c4ccccc43)[C@@H]2C)cc1,0.154 (inactive),0.687,-2.79,-4.21 (inactive),-1.12 (inactive),-0.5 (inactive)
COCCCNC(=O)[C@@]1(Cc2ccccc2I)c2ccccc2C(=O)N(Cc2ccccc2Cl)[C@H]1c1ccc(CO)cc1,1.75 (inactive),0.595,-1.22,-4.93 (inactive),-0.152 (inactive),0.187 (inactive)
NC(=O)[C@@H]1[C@H]2C(=O)O[C@H](c3ccccc3)[C@H](c3ccccc3)N2[C@H](c2ccccc2OCCO)[C@@]12C(=O)Nc1ccc(C#CCCO)cc12,0.585 (inactive),0.588,0.291,-5.7 (inactive),-0.266 (inactive),-0.161 (inactive)
COc1ccc(C#Cc2ccc3c(c2)[C@]2(C(=O)N3)[C@H](C(N)=O)[C@H]3C(=O)O[C@H](c4ccccc4)[C@H](c4ccccc4)N3[C@@H]2c2ccc(O)cc2)cc1,1.13 (inactive),0.712,0.0021,-0.559 (inactive),-0.607 (inactive),-0.861 (inactive)
COCCOC(=O)N1C(=O)[C@@]2(c3cc(C#CCCO)ccc31)[C@H](C(=O)N1CCc3cc(OC)c(OC)cc3C1)[C@H]1C(=O)O[C@H](c3ccccc3)[C@H](c3ccccc3)N1[C@@H]2c1ccc(OCCO)cc1,-0.608 (inactive),0.726,-2.14,3.13 (inactive),-0.148 (inactive),-0.0047 (inactive)
COC(=O)[C@@]1(Cc2ccccc2)[C@H]2c3cc(C(=O)N4CCCC4)n(CCO)c3C[C@H]2CN1C(=O)c1ccccc1,1.06 (inactive),0.824,-1.29,-0.89 (inactive),-0.536 (inactive),-0.0989 (inactive)
C=CCOC(=O)[C@@H]1[C@H]2C(=O)O[C@H](c3ccccc3)[C@H](c3ccccc3)N2[C@H](c2ccc(OCCOC(=O)[C@@H]3C[C@@H]4C(=O)N5CCC[C@H]5C(=O)N4[C@@H]3c3cccc(OCCO)c3)cc2)[C@@]12C(=O)Nc1ccc(I)cc12,0.284 (inactive),0.632,-1.72,1.17 (inactive),0.021 (inactive),0.318 (inactive)
CCN(CC)c1ccc(N2CC=CC34O[C@@H]5/C=C\CCCOC(=O)C5[C@H]3C(=O)N(CCCCCO)[C@@H]4C2=O)cc1 (some centres not stated),-0.0261 (inactive),0.0595,1.98,-5.15 (inactive),-0.0764 (inactive),0.34 (inactive)
O=C1C2C=CC(C(O)c3cccc4ccccc34)N(Nc3ccccc3)C2C(=O)N1c1ccccc1 (configuration not stated),0.179 (inactive),0.807,-0.176,-0.231 (inactive),0.107 (inactive),-0.294 (inactive)
O=C(Nc1cc(Br)ccc1C(=O)NCc1cccc(O)c1)c1ccccc1,2.11 (inactive),0.597,-0.64,-0.429 (inactive),0.0071 (inactive),-0.27 (inactive)
COCCOC(=O)N1C(=O)[C@@]2(c3ccccc31)[C@H](c1ccccc1OCCO)N1[C@H](c3ccccc3)[C@H](c3ccccc3)OC(=O)[C@H]1[C@@H]2C(=O)N1CCc2cc(OC)c(OC)cc2C1,0.159 (inactive),0.84,-2.46,-2.43 (inactive),-0.453 (inactive),-0.193 (inactive)
COCCOC(=O)N1C(=O)[C@@]2(c3cc(C#CCCO)ccc31)[C@H](C(=O)NC[C@H](O)c1ccccc1)[C@H]1C(=O)O[C@H](c3ccccc3)[C@H](c3ccccc3)N1[C@@H]2c1ccccc1OCCO,0.355 (inactive),0.564,-0.89,-2.38 (inactive),0.308 (inactive),0.431 (inactive)
C[N+](C)(C)CCCCCCNC(=O)[C@H]1C[C@H]2C(=O)N3CCC[C@H]3C(=O)N2[C@H]1c1cccc(OCCO)c1,0.883 (inactive),0.713,0.14,-3.94 (inactive),0.372 (inactive),0.182 (inactive)
COc1ccc(CCNC(=O)[C@@H]2c3ccccc3C(=O)N(Cc3ccccc3)[C@H]2c2ccc(CO)cc2)cc1,1.09 (inactive),0.619,-1.08,-3.2 (inactive),-0.938 (inactive),-1.38 (inactive)
COC(=O)[C@@]1(Cc2ccccc2N=[N+]=[N-])N=C(c2ccc(OCCCO)cc2)O[C@H]1c1ccccc1,0.37 (inactive),0.601,-1.85,-3.98 (inactive),0.069 (inactive),-0.447 (inactive)
COC(=O)C(CC#Cc1ccc2c(c1)[C@]1(C(=O)N2)[C@H](c2ccc(O)cc2)N2[C@H](c3ccccc3)[C@H](c3ccccc3)OC(=O)[C@H]2[C@@H]1C(=O)O)C(=O)OC,-0.173 (inactive),0.665,-0.102,-6.45 (inactive),0.223 (inactive),-0.31 (inactive)
CCCCC(=C=CC[C@H](O)c1cccc(OCCO)c1)C[C@H](O)COCc1ccccc1,1.4 (inactive),0.752,-1.88,-4.78 (inactive),-0.0835 (inactive),0.0554 (inactive)
CCCN1C(=O)[C@@H]2Cc3c([nH]c4ccccc34)[C@@H](c3cccc(O)c3)N2C1=O,-0.227 (inactive),0.181,1.39,-0.802 (inactive),-0.0463 (inactive),-0.202 (inactive)
COc1ccc(C#Cc2ccc3c(c2)[C@]2(C(=O)N3)[C@H](C(=O)O)[C@H]3C(=O)O[C@H](c4ccccc4)[C@H](c4ccccc4)N3[C@@H]2c2ccc(OCCO)cc2)cc1,2.6 (inactive),0.701,-1.78,-5.22 (inactive),0.573 (inactive),0.862 (inactive)
Cc1ccc(S[C@]2(C(=O)NCc3ccccc3)CC(=O)N(C3Cc4ccccc4C3)[C@@H]2c2ccc(CO)cc2I)cc1,1.77 (inactive),0.23,0.237,-1.78 (inactive),-0.424 (inactive),-0.164 (inactive)
CO[C@H]1O[C@H](CO)[C@@H](OC(=O)Nc2cccc(F)c2)[C@H](OC(=O)Nc2ccc3c(c2)OCO3)[C@H]1OC(=O)Nc1ccc2c(c1)OCO2,1.87 (inactive),0.813,-1.34,-7.92 (inactive),-0.178 (inactive),0.0427 (inactive)
CC(C)C(CO)N1C(=O)[C@@H]2[C@H]3C(=O)OCC=C[C@H]3OC23C=CCN(CCN2CCOCC2)C(=O)[C@@H]13 (some centres not stated),0.708 (inactive),0.3,-0.0296,-4.54 (inactive),0.318 (inactive),0.436 (inactive)
C=CCC(OC(C)=O)[C@@H]1[C@@H](N(Cc2cccc3ccccc23)C(=O)c2ccc(C)cc2)c2cc(OCCCO)ccc2N1C(=O)c1ccc2ccccc2c1 (some centres not stated),0.591 (inactive),0.52,-2.2,-0.0802 (inactive),-0.995 (inactive),-0.761 (inactive)
